Key:
Assay in all cases: DAPPL (digital affinity profiling via proximity ligation, sequencing); 10 mM Tris-HCl pH 7.5, 50 mM NaCl, 1 mM DTT, 4% glycerol, room temperature, 30 min; GST-TFs on glutathione beads, 16-mer random dsDNA library, 0.1% formaldehyde crosslink after washing; high values mean tight binding
FLI1 = target: T1, FLI1 (Homo sapiens, UniProt Q01543 1-452); conditions: protein: recombinant; tags: N-terminal GST; dsDNA, one strand shown
T1 sequence: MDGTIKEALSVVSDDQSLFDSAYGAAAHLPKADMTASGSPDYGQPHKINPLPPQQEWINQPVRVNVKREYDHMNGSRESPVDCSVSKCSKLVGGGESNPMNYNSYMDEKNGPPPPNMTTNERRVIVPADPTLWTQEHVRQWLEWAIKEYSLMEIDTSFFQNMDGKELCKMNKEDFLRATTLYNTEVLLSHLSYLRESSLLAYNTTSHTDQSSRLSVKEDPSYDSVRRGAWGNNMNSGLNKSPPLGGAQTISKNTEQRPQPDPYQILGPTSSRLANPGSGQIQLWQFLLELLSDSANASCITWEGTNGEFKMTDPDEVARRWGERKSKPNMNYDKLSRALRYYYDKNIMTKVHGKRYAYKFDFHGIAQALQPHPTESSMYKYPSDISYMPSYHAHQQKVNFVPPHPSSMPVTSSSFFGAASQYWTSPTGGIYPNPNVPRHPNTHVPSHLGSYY
Summary of the method: (§1)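 Pools of DNA-barcoded human transcription factors, expressed in yeast as GST fusions on glutathione beads and combined with a tag-only sample, were incubated with 200 nmole of a 16-mer random double-stranded DNA library. Incubation took 30 min at room temperature in Tris/NaCl/DTT/glycerol buffer and was followed by washing, 0.1% formaldehyde crosslinking, proximity ligation (BsaI/T4 ligase, 1 h, 37 °C), PCR amplification and sequencing on an Illumina NextSeq500. Binding signal is the ratio of a hexamer's read frequency for a factor to its frequency for the tag-only sample.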

ELK1 = target: T2, ELK1 (Homo sapiens, UniProt P19419 1-428); conditions: protein: recombinant; tags: N-terminal GST; dsDNA, one strand shown
T2 sequence: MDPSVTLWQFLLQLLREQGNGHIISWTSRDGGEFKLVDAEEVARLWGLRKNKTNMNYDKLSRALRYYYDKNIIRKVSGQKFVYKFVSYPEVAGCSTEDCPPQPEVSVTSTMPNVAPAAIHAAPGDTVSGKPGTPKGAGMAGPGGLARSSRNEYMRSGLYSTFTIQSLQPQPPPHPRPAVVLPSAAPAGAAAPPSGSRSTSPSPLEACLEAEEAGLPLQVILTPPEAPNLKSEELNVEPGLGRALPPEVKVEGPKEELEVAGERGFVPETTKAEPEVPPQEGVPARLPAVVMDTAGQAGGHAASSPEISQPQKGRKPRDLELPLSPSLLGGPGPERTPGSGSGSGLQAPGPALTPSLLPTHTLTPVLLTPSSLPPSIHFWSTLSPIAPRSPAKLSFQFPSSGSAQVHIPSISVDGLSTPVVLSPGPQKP
Summary of the method: as §1

GABPA = target: T3, GABPA (Homo sapiens, UniProt Q06546 1-454); conditions: protein: recombinant; tags: N-terminal GST; dsDNA, one strand shown
T3 sequence: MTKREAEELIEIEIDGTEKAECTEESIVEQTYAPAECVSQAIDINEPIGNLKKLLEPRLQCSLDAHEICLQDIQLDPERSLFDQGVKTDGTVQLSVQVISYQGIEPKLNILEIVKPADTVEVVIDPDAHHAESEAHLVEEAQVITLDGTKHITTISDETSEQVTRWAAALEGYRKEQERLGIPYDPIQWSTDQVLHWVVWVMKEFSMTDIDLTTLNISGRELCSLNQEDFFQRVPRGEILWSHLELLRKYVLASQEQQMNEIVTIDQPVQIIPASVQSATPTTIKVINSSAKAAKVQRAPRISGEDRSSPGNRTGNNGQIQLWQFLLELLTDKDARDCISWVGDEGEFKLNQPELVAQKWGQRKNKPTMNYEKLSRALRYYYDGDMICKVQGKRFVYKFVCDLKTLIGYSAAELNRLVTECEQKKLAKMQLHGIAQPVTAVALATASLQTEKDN
Summary of the method: as §1

ERG = target: T4, ERG (Homo sapiens, UniProt P11308 1-479); conditions: protein: recombinant; tags: N-terminal GST; dsDNA, one strand shown
T4 sequence: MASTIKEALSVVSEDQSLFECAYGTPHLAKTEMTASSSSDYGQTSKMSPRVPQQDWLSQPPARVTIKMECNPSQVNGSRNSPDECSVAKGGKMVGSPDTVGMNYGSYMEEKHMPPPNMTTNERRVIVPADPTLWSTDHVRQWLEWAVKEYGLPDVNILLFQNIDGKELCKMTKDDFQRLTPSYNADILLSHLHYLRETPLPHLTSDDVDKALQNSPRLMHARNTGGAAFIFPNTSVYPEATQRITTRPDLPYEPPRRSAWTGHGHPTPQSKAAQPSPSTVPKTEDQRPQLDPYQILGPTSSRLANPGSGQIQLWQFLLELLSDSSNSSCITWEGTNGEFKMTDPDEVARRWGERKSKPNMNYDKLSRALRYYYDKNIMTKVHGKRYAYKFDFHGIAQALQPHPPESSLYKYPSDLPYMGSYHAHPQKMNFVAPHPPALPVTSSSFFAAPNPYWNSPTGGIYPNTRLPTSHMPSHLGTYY
Summary of the method: as §1

ELF1 = ELF1 (Homo sapiens, UniProt P32519 1-619); conditions: protein: recombinant; tags: N-terminal GST; dsDNA, one strand shown
Summary of the method: as §1

EHF = target: T5, EHF (Homo sapiens, UniProt Q9NZC4 1-300); conditions: protein: recombinant; tags: N-terminal GST; dsDNA, one strand shown
T5 sequence: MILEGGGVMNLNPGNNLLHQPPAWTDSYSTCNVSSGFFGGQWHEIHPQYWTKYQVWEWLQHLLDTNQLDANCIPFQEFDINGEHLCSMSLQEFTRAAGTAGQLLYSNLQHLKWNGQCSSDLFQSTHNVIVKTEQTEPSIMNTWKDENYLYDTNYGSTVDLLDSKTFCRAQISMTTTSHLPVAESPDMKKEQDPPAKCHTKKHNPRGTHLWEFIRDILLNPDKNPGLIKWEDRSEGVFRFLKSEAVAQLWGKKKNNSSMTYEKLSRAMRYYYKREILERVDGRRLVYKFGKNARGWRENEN
Summary of the method: as §1

SPI1 = SPI1 (Homo sapiens, UniProt P17947 1-270); conditions: protein: recombinant; tags: N-terminal GST; dsDNA, one strand shown
Summary of the method: as §1

SPIB = SPIB (Homo sapiens, UniProt Q01892 1-262); conditions: protein: recombinant; tags: N-terminal GST; dsDNA, one strand shown
Summary of the method: as §1

ELK3 = target: T6, ELK3 (Homo sapiens, UniProt P41970 1-407); conditions: protein: recombinant; tags: N-terminal GST; dsDNA, one strand shown
T6 sequence: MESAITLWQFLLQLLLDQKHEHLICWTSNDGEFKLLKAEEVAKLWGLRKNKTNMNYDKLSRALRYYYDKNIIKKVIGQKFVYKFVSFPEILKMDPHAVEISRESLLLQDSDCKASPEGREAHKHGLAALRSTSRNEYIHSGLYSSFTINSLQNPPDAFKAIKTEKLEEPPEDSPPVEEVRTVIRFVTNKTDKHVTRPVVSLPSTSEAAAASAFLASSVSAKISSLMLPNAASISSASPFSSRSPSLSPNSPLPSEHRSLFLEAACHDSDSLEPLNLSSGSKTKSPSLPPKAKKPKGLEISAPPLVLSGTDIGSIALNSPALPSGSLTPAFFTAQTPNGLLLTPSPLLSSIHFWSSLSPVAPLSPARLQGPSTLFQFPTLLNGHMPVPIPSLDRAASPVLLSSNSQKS
Summary of the method: as §1

FEV = target: T7, FEV (Homo sapiens, UniProt Q99581 1-238); conditions: protein: recombinant; tags: N-terminal GST; dsDNA, one strand shown
T7 sequence: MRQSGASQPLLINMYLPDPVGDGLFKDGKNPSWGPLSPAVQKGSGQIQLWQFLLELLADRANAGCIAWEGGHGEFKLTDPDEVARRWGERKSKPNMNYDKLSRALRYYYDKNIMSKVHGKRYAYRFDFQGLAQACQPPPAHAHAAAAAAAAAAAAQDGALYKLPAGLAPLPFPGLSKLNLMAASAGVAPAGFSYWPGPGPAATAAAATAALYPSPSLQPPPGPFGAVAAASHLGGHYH
Summary of the method: as §1

ETV5 = ETV5 (Homo sapiens, UniProt P41161 1-510); conditions: protein: recombinant; tags: N-terminal GST; dsDNA, one strand shown
Summary of the method: as §1

HSF1 = HSF1 (Homo sapiens, UniProt Q00613 1-529); conditions: protein: recombinant; tags: N-terminal GST; chain copies: 3; dsDNA, one strand shown
Summary of the method: as §1

SPIC = target: T8, SPIC (Homo sapiens, UniProt Q8N5J4 1-248); conditions: protein: recombinant; tags: N-terminal GST; dsDNA, one strand shown
T8 sequence: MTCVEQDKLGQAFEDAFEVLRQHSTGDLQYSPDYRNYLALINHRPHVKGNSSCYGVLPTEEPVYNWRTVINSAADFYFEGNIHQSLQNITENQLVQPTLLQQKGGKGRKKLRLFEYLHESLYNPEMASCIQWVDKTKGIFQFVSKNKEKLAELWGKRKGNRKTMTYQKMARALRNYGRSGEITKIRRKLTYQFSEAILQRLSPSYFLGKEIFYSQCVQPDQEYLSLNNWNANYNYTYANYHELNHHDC
Summary of the method: as §1

ELF4 = ELF4 (Homo sapiens, UniProt Q99607 1-663); conditions: protein: recombinant; tags: N-terminal GST; dsDNA, one strand shown
Summary of the method: as §1

ELK4 = target: T9, ELK4 (Homo sapiens, UniProt P28324-2 1-405); conditions: protein: recombinant; tags: N-terminal GST; dsDNA, one strand shown
T9 sequence: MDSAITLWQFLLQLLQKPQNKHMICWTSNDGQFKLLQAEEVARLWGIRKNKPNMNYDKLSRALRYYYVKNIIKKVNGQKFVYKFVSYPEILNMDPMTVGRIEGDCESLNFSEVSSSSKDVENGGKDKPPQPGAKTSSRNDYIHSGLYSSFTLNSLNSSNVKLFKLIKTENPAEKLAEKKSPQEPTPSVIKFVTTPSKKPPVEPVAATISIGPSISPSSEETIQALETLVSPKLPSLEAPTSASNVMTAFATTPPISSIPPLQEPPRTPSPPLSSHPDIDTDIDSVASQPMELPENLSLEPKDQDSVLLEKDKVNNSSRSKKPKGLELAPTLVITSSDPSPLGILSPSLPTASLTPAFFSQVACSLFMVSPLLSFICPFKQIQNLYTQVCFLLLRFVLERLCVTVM
Summary of the method: as §1

ETV2 = target: T10, ETV2 (Homo sapiens, UniProt O00321 1-342); conditions: protein: recombinant; tags: N-terminal GST; dsDNA, one strand shown
T10 sequence: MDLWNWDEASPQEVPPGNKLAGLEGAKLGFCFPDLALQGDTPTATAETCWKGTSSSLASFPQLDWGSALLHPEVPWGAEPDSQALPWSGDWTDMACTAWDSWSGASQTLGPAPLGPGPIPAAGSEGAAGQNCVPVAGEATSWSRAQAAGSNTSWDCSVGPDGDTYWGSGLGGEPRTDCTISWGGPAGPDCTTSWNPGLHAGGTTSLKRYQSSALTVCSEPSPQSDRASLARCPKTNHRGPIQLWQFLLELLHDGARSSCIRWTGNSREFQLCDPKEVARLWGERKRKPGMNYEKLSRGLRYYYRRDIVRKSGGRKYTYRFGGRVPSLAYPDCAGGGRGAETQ
Summary of the method: as §1

ELF3 = target: T11, ELF3 (Homo sapiens, UniProt P78545 1-371); conditions: protein: recombinant; tags: N-terminal GST; dsDNA, one strand shown
T11 sequence: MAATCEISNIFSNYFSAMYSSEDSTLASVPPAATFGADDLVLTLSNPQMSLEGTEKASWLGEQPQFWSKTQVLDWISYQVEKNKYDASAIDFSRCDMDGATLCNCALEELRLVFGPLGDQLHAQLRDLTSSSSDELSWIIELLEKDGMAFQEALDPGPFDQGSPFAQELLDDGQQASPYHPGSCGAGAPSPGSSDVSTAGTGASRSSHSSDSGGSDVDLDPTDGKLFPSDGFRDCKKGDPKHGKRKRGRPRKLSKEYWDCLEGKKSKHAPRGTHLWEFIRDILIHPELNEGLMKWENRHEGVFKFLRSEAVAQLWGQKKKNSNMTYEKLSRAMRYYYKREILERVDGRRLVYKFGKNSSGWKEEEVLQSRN
Summary of the method: as §1

CRX = CRX (Homo sapiens, UniProt O43186 1-299); conditions: protein: recombinant; tags: N-terminal GST; dsDNA, one strand shown
Summary of the method: as §1

ETV1 = ETV1 (Homo sapiens, UniProt P50549 1-477); conditions: protein: recombinant; tags: N-terminal GST; dsDNA, one strand shown
Summary of the method: as §1

Sequence of ETV5 (P41161 whole entry): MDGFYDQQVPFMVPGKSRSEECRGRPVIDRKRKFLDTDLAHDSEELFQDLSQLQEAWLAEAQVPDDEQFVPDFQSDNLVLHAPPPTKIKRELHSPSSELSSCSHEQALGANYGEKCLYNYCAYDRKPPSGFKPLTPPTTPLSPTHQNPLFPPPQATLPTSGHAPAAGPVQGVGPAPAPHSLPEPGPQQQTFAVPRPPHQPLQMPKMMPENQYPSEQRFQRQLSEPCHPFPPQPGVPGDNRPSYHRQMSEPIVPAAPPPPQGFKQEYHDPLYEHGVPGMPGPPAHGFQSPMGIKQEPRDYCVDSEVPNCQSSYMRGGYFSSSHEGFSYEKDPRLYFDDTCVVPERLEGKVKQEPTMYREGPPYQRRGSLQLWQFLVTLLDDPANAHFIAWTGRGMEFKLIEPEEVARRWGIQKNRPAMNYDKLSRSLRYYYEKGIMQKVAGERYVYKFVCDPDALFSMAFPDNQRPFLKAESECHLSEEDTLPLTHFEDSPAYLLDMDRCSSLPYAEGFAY
Sequence of ELF1 (P32519 whole entry): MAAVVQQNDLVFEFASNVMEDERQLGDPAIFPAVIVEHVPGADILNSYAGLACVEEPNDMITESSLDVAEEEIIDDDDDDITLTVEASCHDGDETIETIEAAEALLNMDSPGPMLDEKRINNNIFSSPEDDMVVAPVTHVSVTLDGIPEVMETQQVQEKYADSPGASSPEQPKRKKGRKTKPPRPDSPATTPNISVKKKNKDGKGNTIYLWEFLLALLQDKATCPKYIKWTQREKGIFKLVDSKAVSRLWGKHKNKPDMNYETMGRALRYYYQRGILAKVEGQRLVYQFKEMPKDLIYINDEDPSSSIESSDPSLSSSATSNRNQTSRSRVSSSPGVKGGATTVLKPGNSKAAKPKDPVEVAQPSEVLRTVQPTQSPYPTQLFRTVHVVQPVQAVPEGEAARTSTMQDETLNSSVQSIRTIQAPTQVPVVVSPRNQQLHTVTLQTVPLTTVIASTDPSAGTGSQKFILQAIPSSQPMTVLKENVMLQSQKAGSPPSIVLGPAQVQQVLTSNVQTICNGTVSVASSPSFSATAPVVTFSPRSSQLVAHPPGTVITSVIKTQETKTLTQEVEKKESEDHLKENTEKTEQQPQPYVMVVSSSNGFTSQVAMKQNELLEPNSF
Sequence of SPIB (Q01892 whole entry): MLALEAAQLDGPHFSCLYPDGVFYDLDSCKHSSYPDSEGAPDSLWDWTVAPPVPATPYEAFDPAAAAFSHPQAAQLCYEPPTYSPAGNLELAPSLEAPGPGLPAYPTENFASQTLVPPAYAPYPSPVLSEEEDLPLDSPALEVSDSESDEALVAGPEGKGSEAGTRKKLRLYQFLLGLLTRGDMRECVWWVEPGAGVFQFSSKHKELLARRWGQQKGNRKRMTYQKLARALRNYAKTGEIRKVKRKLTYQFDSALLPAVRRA
Sequence of CRX (O43186 whole entry): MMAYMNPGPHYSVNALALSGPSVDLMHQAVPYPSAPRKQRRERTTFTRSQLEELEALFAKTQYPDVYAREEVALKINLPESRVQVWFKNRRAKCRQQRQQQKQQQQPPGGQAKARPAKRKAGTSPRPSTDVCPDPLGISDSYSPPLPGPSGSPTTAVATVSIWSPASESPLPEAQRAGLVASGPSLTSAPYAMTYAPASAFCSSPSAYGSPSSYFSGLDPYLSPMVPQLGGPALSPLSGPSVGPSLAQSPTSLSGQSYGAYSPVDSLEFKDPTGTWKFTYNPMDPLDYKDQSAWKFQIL
Sequence of ELF4 (Q99607 whole entry): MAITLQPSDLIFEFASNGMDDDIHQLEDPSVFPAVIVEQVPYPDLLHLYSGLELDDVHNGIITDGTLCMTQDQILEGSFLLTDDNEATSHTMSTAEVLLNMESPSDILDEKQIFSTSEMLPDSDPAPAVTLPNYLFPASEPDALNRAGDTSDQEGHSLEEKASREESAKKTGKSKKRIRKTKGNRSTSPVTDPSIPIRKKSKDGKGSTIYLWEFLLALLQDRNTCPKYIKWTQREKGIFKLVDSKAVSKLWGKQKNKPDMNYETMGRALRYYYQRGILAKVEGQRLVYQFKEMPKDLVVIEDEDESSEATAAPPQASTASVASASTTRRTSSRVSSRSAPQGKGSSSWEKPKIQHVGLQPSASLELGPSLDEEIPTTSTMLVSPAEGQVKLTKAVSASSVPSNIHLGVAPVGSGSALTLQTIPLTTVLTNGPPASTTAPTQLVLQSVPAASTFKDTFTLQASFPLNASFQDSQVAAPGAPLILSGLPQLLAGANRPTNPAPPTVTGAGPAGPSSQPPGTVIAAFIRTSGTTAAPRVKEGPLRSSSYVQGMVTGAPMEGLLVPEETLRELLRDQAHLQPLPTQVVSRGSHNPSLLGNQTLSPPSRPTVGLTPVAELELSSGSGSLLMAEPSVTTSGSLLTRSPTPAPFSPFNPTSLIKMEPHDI
Sequence of ETV1 (P50549 whole entry): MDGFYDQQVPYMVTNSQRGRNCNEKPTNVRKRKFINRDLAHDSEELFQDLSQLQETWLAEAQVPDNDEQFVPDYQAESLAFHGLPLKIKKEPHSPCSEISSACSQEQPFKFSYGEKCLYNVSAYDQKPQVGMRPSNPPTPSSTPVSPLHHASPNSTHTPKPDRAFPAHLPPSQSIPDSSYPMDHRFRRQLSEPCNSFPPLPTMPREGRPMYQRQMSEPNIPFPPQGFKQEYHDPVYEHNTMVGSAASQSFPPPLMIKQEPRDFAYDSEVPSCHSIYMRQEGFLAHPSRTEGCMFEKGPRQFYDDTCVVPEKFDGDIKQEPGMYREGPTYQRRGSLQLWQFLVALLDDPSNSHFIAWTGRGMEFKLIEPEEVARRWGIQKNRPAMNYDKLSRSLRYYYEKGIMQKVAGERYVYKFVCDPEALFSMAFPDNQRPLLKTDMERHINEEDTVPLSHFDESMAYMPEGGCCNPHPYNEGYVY
Sequence of HSF1 (Q00613 whole entry): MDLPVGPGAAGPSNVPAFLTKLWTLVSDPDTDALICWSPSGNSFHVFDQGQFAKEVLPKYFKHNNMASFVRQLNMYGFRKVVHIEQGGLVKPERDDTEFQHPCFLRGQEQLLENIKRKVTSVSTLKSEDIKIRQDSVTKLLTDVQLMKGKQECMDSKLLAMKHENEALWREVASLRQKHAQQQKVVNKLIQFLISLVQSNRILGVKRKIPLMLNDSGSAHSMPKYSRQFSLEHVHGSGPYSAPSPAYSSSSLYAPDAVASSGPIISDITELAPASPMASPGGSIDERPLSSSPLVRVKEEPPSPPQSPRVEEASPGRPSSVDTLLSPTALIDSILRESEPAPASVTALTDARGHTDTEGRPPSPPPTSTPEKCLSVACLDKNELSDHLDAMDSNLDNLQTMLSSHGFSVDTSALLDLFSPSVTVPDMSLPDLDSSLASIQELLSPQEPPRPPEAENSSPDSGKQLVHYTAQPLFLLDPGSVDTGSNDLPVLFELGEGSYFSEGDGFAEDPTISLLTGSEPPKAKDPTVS

With TAGCAA the binding signal (FLI1) was 1.15 fold enrichment (6-mer frequency, TF over GST control), the binding signal (ELK1) was 1.21 fold enrichment (6-mer frequency, TF over GST control) and the binding signal (GABPA) was 1.21 fold enrichment (6-mer frequency, TF over GST control). The binding signal (ERG) was 1.17 fold enrichment (6-mer frequency, TF over GST control), the binding signal (ELF1) was 1.23 fold enrichment (6-mer frequency, TF over GST control) and the binding signal (EHF) was 1.23 fold enrichment (6-mer frequency, TF over GST control). The binding signal (SPI1) was 1.21 fold enrichment (6-mer frequency, TF over GST control), the binding signal (SPIB) was 1.34 fold enrichment (6-mer frequency, TF over GST control) and the binding signal (ELK3) was 1.24 fold enrichment (6-mer frequency, TF over GST control). The binding signal (FEV) was 1.17 fold enrichment (6-mer frequency, TF over GST control), the binding signal (ETV5) was 1.33 fold enrichment (6-mer frequency, TF over GST control) and the binding signal (HSF1) was 1.59 fold enrichment (6-mer frequency, TF over GST control). The binding signal (SPIC) was 1.14 fold enrichment (6-mer frequency, TF over GST control), the binding signal (ELF4) was 1.34 fold enrichment (6-mer frequency, TF over GST control) and the binding signal (ELK4) was 1.38 fold enrichment (6-mer frequency, TF over GST control). The binding signal (ETV2) was 1.36 fold enrichment (6-mer frequency, TF over GST control), the binding signal (ELF3) was 1.36 fold enrichment (6-mer frequency, TF over GST control) and the binding signal (CRX) was 1.46 fold enrichment (6-mer frequency, TF over GST control). The binding signal (ETV1) was 1.23 fold enrichment (6-mer frequency, TF over GST control).
